In PubChem BioAssay (NCI):
About 83,000 compounds went through this panel and 20% of them were active in at least one assay; those are over-represented in the sample as a whole.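 96-well plates, one dose, 48 hours. Percent growth reported; active if below 10.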 Activity calls are given as the source filed them.

How the values were obtained:
Assay in all cases: NCI-60 one-dose screen, 48 h (100 = growth as untreated, 0 = no growth, -100 = all killed)
Conditions in all cases: 10 µM unless noted
DU-145 prostate = system: DU-145 prostate
K-562 leukemia = system: K-562 leukemia
MALME-3M melanoma = system: MALME-3M melanoma
MDA-MB-231 breast = system: MDA-MB-231 breast
RXF 393 renal = system: RXF 393 renal
SF-268 CNS = system: SF-268 CNS
SF-295 CNS = system: SF-295 CNS
SF-539 CNS = system: SF-539 CNS
UACC-257 melanoma = system: UACC-257 melanoma
M14 melanoma = system: M14 melanoma
HCT-15 colon = system: HCT-15 colon
HT29 colon = system: HT29 colon
SNB-75 CNS = system: SNB-75 CNS
SNB-19 CNS = system: SNB-19 CNS
U251 CNS = system: U251 CNS
PC-3 prostate = system: PC-3 prostate
SK-MEL-5 melanoma = system: SK-MEL-5 melanoma
UACC-62 melanoma = system: UACC-62 melanoma
LOX IMVI melanoma = system: LOX IMVI melanoma
SK-MEL-28 melanoma = system: SK-MEL-28 melanoma

Measured: growth

COc1ccc(S(=O)(=O)N(C)c2oc(-c3ccc(Cl)cc3)nc2C#N)cc1
inactive: DU-145 prostate 97.9% | K-562 leukemia 20.3% | MALME-3M melanoma 68.9% | MDA-MB-231 breast 87% | RXF 393 renal 80.1% | SF-268 CNS 82.7% | SF-295 CNS 91.9% | SF-539 CNS 82.9% | UACC-257 melanoma 86.7% | M14 melanoma 53.8% | HCT-15 colon 44.3% | HT29 colon 65.9% | SNB-75 CNS 65.1% | SNB-19 CNS 81% | U251 CNS 81.1% | PC-3 prostate 87.4% | SK-MEL-5 melanoma 86.1% | UACC-62 melanoma 59.1% | LOX IMVI melanoma 71.9% | SK-MEL-28 melanoma 84.4%

COc1ccc(/C(C)=C(\c2ccc(Cl)cc2)c2ccc(OCCCN(C)C)cc2)cc1
inactive: DU-145 prostate 90.4% | MALME-3M melanoma 64.5% | MDA-MB-231 breast 78.9% | RXF 393 renal 70.1% | SF-268 CNS 77.4% | SF-295 CNS 85.7% | SF-539 CNS 82.5% | UACC-257 melanoma 89.1% | M14 melanoma 36.8% | HCT-15 colon 20.4% | SNB-75 CNS 97.2% | SNB-19 CNS 73.8% | U251 CNS 41% | PC-3 prostate 68.2% | UACC-62 melanoma 83.9% | LOX IMVI melanoma 22.1% | SK-MEL-28 melanoma 75.1%
active: K-562 leukemia 1.91% | HT29 colon 1.29%

O=C(Nc1ccccc1CNc1nc(Nc2ccc(OCCN3CCCC3)cc2)ncc1Cl)NC1CCCCC1
active: K-562 leukemia 6.79% | HT29 colon 9.11%
inactive: DU-145 prostate 82.8% | MALME-3M melanoma 67.7% | MDA-MB-231 breast 69.7% | RXF 393 renal 56.8% | SF-268 CNS 73.1% | SF-295 CNS 82% | SF-539 CNS 84.3% | UACC-257 melanoma 78.3% | M14 melanoma 31.1% | HCT-15 colon 60.7% | SNB-75 CNS 96.5% | SNB-19 CNS 91.6% | U251 CNS 70.4% | PC-3 prostate 84% | UACC-62 melanoma 97.3% | LOX IMVI melanoma 84.7% | SK-MEL-28 melanoma 79.8%

CC1(C)CC[C@]2(CO)CC[C@]3(C)C(=CC[C@@H]4[C@@]5(C)CCNCC(C)(C)[C@@H]5CC[C@]43C)[C@@H]2C1
inactive: DU-145 prostate 81.5% | MALME-3M melanoma 63.1% | MDA-MB-231 breast 73.7% | RXF 393 renal 61.6% | SF-268 CNS 105% | SF-295 CNS 97.6% | SF-539 CNS 85.8% | HT29 colon 12% | SNB-75 CNS 79.4% | SNB-19 CNS 96.9% | U251 CNS 56.6% | PC-3 prostate 59% | UACC-62 melanoma 94.2% | LOX IMVI melanoma 76%
active: K-562 leukemia 7.94% | UACC-257 melanoma 9.86% | M14 melanoma -2.42% | HCT-15 colon 5.97% | SK-MEL-28 melanoma -29%

O=C(Nc1ccc(Cl)cc1)C1=NCCCCN1
inactive: DU-145 prostate 84.1% | K-562 leukemia 42.3% | MALME-3M melanoma 96.7% | MDA-MB-231 breast 97.9% | RXF 393 renal 106% | SF-268 CNS 77.7% | SF-295 CNS 93.4% | SF-539 CNS 95.8% | UACC-257 melanoma 99.7% | M14 melanoma 75.7% | HCT-15 colon 55.4% | HT29 colon 89.6% | SNB-75 CNS 95.6% | SNB-19 CNS 101% | U251 CNS 90.9% | PC-3 prostate 73% | UACC-62 melanoma 45.1% | LOX IMVI melanoma 30.5% | SK-MEL-28 melanoma 111%

Cc1c2ccncc2c(C)c2c1c1ccccc1n2CCCCCC(=O)O
inactive: DU-145 prostate 104% | K-562 leukemia 92.5% | MALME-3M melanoma 108% | MDA-MB-231 breast 81.2% | RXF 393 renal 93.2% | SF-268 CNS 86.6% | SF-295 CNS 95.3% | SF-539 CNS 90.2% | UACC-257 melanoma 106% | M14 melanoma 103% | HCT-15 colon 87.1% | HT29 colon 101% | SNB-75 CNS 82.8% | SNB-19 CNS 86.1% | U251 CNS 85.8% | PC-3 prostate 86.2% | UACC-62 melanoma 85.2% | LOX IMVI melanoma 74.4% | SK-MEL-28 melanoma 113%

CO[C@H]1CC(c2ccc[nH]2)=N[C@]12O[C@@H](C)C[C@@H]1CCCCCCCc3ccc([nH]3)[C@H]12
active: MALME-3M melanoma -14.5% | SNB-75 CNS 3.5% | UACC-62 melanoma -47.8% | LOX IMVI melanoma -45.1%
inactive: DU-145 prostate 30.3% | K-562 leukemia 21.3% | MDA-MB-231 breast 14.1% | RXF 393 renal 52.7% | SF-268 CNS 48.6% | SF-295 CNS 17.4% | SF-539 CNS 20% | UACC-257 melanoma 13.2% | M14 melanoma 13.2% | HCT-15 colon 10.4% | HT29 colon 12.3% | SNB-19 CNS 55.4% | U251 CNS 19.7% | PC-3 prostate 42.2% | SK-MEL-28 melanoma 38.6%

CC(C)(C)n1cc(-c2ccnc(NCCNS(=O)(=O)c3cccc4ccccc34)c2)c(-c2cccc(O)c2)n1
active: HT29 colon 6.71%
inactive: DU-145 prostate 83.3% | K-562 leukemia 15.4% | MALME-3M melanoma 75.7% | MDA-MB-231 breast 81.9% | RXF 393 renal 73.3% | SF-268 CNS 81.4% | SF-295 CNS 92.5% | SF-539 CNS 77.1% | UACC-257 melanoma 81.1% | M14 melanoma 66.5% | HCT-15 colon 20.9% | SNB-75 CNS 37.9% | SNB-19 CNS 88% | U251 CNS 57.5% | PC-3 prostate 59% | UACC-62 melanoma 76.9% | LOX IMVI melanoma 61.8% | SK-MEL-28 melanoma 83.4%
